In all, about 31,000 sequences went through this assay and about 1,400 (4.5%) were called active. The full list was thinned out, with actives kept by preference. Values without a mark were called inactive.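 Rule for the calls: active = median seed-adjusted z-score above 1 or below -1; inactive = the rest.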

A short description of the experiment: Novel Modifiers of Survival Motor Neuron (SMN) Protein: Gene Identification via Genome-wide siRNA Screen.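 Note: luminescence tracks full-length SMN protein made from the SMN2 reporter.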 The settings on record: HEK293T SMN2-luciferase reporter, siRNA knockdown, 72 h; actives lie on both sides. Summed up: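 siRNA screen, 10418 genes ×3 siRNAs; 1 pmol/well, lipid reverse transfection into HEK293T SMN2-luc reporter line. 72 h, 37 °C, 5% CO2; ONE-Glo readout. Data: neg-ctrl normalized, log10, MAD; hit = MAD >1.0 or < -1.0.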
In the case of GAACUAAUCCUGUUCAACATT against ATXN3, the median seed-adjusted z-score was 0.04.
Regarding ACGUGGAGCUCUUAGACAATT against AP1S1, the median seed-adjusted z-score was -1.04 (active).
Take GGCUGGUACCUGGAUGAGATT against FTCD: the median seed-adjusted z-score is -0.27.
Take GCCUACAAGCAGAUUCAAATT against PTRH2: the median seed-adjusted z-score is 0.0467.
In the case of CUACGACUUUUCCAAUAUATT against SLC6A4, the median seed-adjusted z-score was 1.43 (active).
On to GGACGGAAAACAGUCUUAATT against OAS2, for which the median seed-adjusted z-score is 0.0758.
Take ACAGCGAGGUCAAAAGAAATT against HSD11B1: the median seed-adjusted z-score was -0.174.
On to CAGUCAAGCUUGGAGUUAATT against SYTL3, for which the median seed-adjusted z-score was 0.236.
Next, CCCUCACCGUGCAUGAGAATT against ZNF74: 1.17 (active).
In the case of CACUGUUUCUUCACCGGCATT against ZDHHC22, the median seed-adjusted z-score is 0.00446.
In the case of CGUGGGUAAUGAUGCGGAATT against TOM1, the median seed-adjusted z-score is 0.774.
In the case of AGAAUGUGCGGCUUAUUGATT against CCDC88B, the median seed-adjusted z-score is -0.153.
Next, GGCGACAGAUGUGAAAGAATT against LDLR: -0.142; GGACUAAAACUUUAAACUATT against POU4F2: 1.46 (active); CACUGAAGCUGUACAACAATT against TSHR: 0.851.
As for GCGUUAUCCUCACCUUCAATT against G6PD, the median seed-adjusted z-score was 0.593.
Regarding UGCUCUCUGUUGCAUUGAATT against IAPP, the median seed-adjusted z-score is -0.157.
GCCCAACAAGUGUACGUUUTT against GLIS3: the median seed-adjusted z-score was -0.00906.
Regarding GGAUUGAGGUGGAGAUGGATT against MCM5, the median seed-adjusted z-score is 0.126.
Turning to CCCAGACUCUAGAUAGACATT against SULT1C3, the median seed-adjusted z-score was -0.731.
For GCAUUGUCCGUCUUCAUCATT against GLP1R, the median seed-adjusted z-score is 0.
Take GAACUCCAGAGAUCAAUAATT against IL7R: the median seed-adjusted z-score was 0.
The figure for GAGAUAGACUUGCUGAGCATT against TRIP6 is 1.03 (active); for CAGCAUUCUUUAUCUCGUATT against FZD3 it is -0.0208.
Take GCAGGGUGCACAUAUCAUUTT against VNN3: the median seed-adjusted z-score is 0.343.
For the sequence GGAUCUCAUGCACAUCUCATT against PLA2G6, the median seed-adjusted z-score is -0.123.
Turning to GGACAACAUUUGACACCAATT against APOBEC2, the median seed-adjusted z-score was 0.232.
With GGAUGUCUAGAUUACAUUUTT against PDE12, the median seed-adjusted z-score is 0.422.
Turning to CCAUAUGAGUCCUAUGAGATT against SMURF1, the median seed-adjusted z-score was -1.4 (active).
With CAUUGAACGCAGUCCCUUUTT against FLNC, the median seed-adjusted z-score was 0.00217.
As to GGACUAUAAAUCCAGCUUUTT against TOMM34, the median seed-adjusted z-score was -0.503.
Turning to GGCUAUUAUUGACAUGGUUTT against PDE8B, the median seed-adjusted z-score is 0.217.
Take GCAAGAAACUCCACCCUUUTT against RGS3: the median seed-adjusted z-score was 0.065.
Next, GGAAGAAGGUAUUCCGUAUTT against CHD5: -0.195; CAACGGCAGGAAAUUCUAATT against KLRA1: 0.918; GGAAUUUCAUGUUCGGAAUTT against PAFAH2: 0.0216.
On to CUACGGCUACGUCUACAUCTT against GPR25, for which the median seed-adjusted z-score was 0.377.
Turning to CAACAACUGCUACCAAGAUTT against SLC6A4, the median seed-adjusted z-score was 1.43 (active).
Consider CCGCGCAGUUCAUCUCAAATT against SNX15, for which the median seed-adjusted z-score is -0.152.
Consider GGCUCAAUAUGGAGGAUUATT against NPR3, for which the median seed-adjusted z-score is -0.436.
Next, CGUGUUCCGAGAAAACGAATT against PLEKHM2: 0.593; GGAUCAAGGCUAUGUGGAUTT against CYB5R1: 0.
As for GAACUGUCGGCGGAACAUUTT against MFAP3L, the median seed-adjusted z-score was 1.03 (active).
Regarding GGCUCAAGUUCAACGAGUUTT against ARL4C, the median seed-adjusted z-score is -0.61.
Take CCAGAGAAAUGAGAUUGGATT against ZNF195: the median seed-adjusted z-score is 0.0753.
Take GUGUCGUCGUAGAAAGAGATT against WEE1: the median seed-adjusted z-score is -4.05 (active).
As to CUACCACAAUCAUCGAAAATT against FABP3, the median seed-adjusted z-score was -0.0786.
Consider GAGAAAGUGUGAACUUACATT against XRCC2, for which the median seed-adjusted z-score is 0.
Take GAGCUGACCUUGAACGAGATT against CHGB: the median seed-adjusted z-score was -1.29 (active).
Turning to GGCCUUCGGCUAAAAGAGATT against KIF22, the median seed-adjusted z-score is 0.283.
On to GAUGCCCAGUGUCCUGUUATT against PIF1, for which the median seed-adjusted z-score was -0.0455.
CCAGUGCUCCCGAAACUGATT against KRTAP5-5: the median seed-adjusted z-score was -1.07 (active).
GGAUUUCUCAUGGAAGUUUTT against CUTC: the median seed-adjusted z-score was -0.377.
Next, CCAGCUUGCUUGUGUAUAATT against PPP1R14A: 0.0124.
The figure for CGGCUUUUAUGGACGAGUUTT against STX3 is 0.686.
The figure for AGGUCUCAGAUGAAGCGGUTT against PPM1B is 0; for CGUCUGACUUCGCUAGCAATT against HOXD11 it is -0.185; for GUGAAGAUGUGGUCCUGAATT against PTK2B it is 1.71 (active).
As to GGACCAACCCAGAAUCGUATT against MAOB, the median seed-adjusted z-score is 0.
With GCUUCUACCUUUACACGGATT against PDE1A, the median seed-adjusted z-score was 0.
Take CACUCAACAUUACAGAUUUTT against ZNF514: the median seed-adjusted z-score is 0.125.
Consider GACUGUUCGUUUCCCAGAUTT against CHRNA7, for which the median seed-adjusted z-score is -0.485.
In the case of GGUUACAAGCGGUUUGGUATT against COLEC12, the median seed-adjusted z-score is -1.04 (active).
In the case of GGAACGAAGAGAACUAGAATT against OFD1, the median seed-adjusted z-score was 0.
The figure for GAGAUUCAAAGAAUAGUAATT against RASSF6 is -0.592; for GAGCCUCCUCAAAUCCAAATT against SERPING1 it is -0.244.
On to “GUUCAAUACUUGAACACGATT against FFAR2”, for which the median seed-adjusted z-score was 0.146.
For the sequence GAGUCUACCUAAUUCUGGATT against AURKA, the median seed-adjusted z-score is -0.108.
As for GGGAUUCCAUUGACCAGAATT against PLCG2, the median seed-adjusted z-score was 0.
The figure for GUGCCACCGGAGCUAGUAATT against KCNK4 is -0.446; for AGGUGAAUAUUGACCACUUTT against RGS5 it is 0; for UGCUUAUGAUCAACAUUUATT against LSM3 it is -1.36 (active).
As for CCCAGAAGAUGACCACUCATT against PDXDC1, the median seed-adjusted z-score was 0.665.
Turning to CAUCCGACAUUGAAGUUGATT against B2M, the median seed-adjusted z-score is -0.367.
Next, CAUUAGAUCUGUGAUUAGATT against MCOLN3: -0.09; GAAGGUUUACAAGGACUUATT against KLK7: 0.
Regarding GAACCUCAGUUGAGUAUUUTT against RPE, the median seed-adjusted z-score is 0.616.
On to GGGUCUUACUGAUUCCACATT against A4GNT, for which the median seed-adjusted z-score was 0.213.
Next, CCUACUCUGUUGUUCGAAATT against C3: 0.0281.
Consider CUGUGAAGAUAGAAGGAUATT against CAPZA1, for which the median seed-adjusted z-score is -0.0237.
The figure for GGAAUUUACAUGGUCUAUUTT against PHF6 is -0.268.
On to GAUCCUAAUAUGAAGUUAUTT against FUBP1, for which the median seed-adjusted z-score is -1.52 (active).
Next, CAACUGCUACCUUAGCAUATT against RNF133: 0; CAUGGAAAAUGAUGACGAATT against PPP4R2: 0.211; GGAAACGAUUAUUACAACUTT against LRRK2: -0.671.
Regarding GGAUCGAUAUCAAGAUAUUTT against AVEN, the median seed-adjusted z-score is 0.184.
For UGCUGGUGUUUAAACCCAUTT against C5AR1, the median seed-adjusted z-score is 0.366.
In the case of CGUCUAUACUUACAAGCUUTT against SF3B3, the median seed-adjusted z-score is -2.53 (active).
Turning to AGUACUUCCUGACGAUGGATT against CST6, the median seed-adjusted z-score is -0.237.
CCGGGAAAGUAGAAUUACATT against IGF2BP1: the median seed-adjusted z-score was -0.993.
On to GGUCAUUAAUUUACAUGAATT against STK17A, for which the median seed-adjusted z-score is 0.
In the case of GGACUAAACUACCUCCAAATT against KCNE3, the median seed-adjusted z-score is -1.33 (active).
GGGUUCACCUCAGAGAGCATT against DPF3: the median seed-adjusted z-score was 0.242.
Turning to CAAUAGCUGAAAUAAUAGATT against KPNA3, the median seed-adjusted z-score is 0.383.
The figure for GGAGAGACUUUUUACAACUTT against CACNG6 is -0.0499.
Consider GGAUCUGACAGUUCCAGAATT against CLDN20, for which the median seed-adjusted z-score was -0.00173.
The figure for GCGUGAAUGAGGUGGAUUATT against ETNK2 is -0.74; for GGAGUUCUGUAACUCACUUTT against SLC38A2 it is -1.04 (active).
Next, CGGGUAAACUAUGAGCUGATT against ADCY2: 0.173.
With GAACAUUGGUGACUAUAUUTT against GRIP2, the median seed-adjusted z-score was -0.0256.
On to GCAAGAGAAUUAGAUCAGATT against SLC16A12, for which the median seed-adjusted z-score was 0.0219.
The figure for GGACCUGUAUUGGGAACAATT against ASPHD2 is -0.719; for CAGACUUAUUACUAGAUGATT against PRDX5 it is -0.0386.
Regarding CUACCGGAUUGAGAUGGAATT against MEGF6, the median seed-adjusted z-score is 0.
Turning to GGAGAUUAGCAAGACCAUUTT against HOXC10, the median seed-adjusted z-score is 0.000966.
For GCCUUCUCCUCUCAUAACATT against ZNF683, the median seed-adjusted z-score was -0.452.
Consider GGACCCAAAUUCAGAAGAATT against ANKRA2, for which the median seed-adjusted z-score was 1.26 (active).
Next, GGAUAACUUCUCCUUGUCATT against PRM3: 0.249.
